# Measurements published in PubChem BioAssay (Tox21).
# Results filed as inconclusive are left out. Where a call stands in place of a potency, no number is given. The source made the active and inactive calls. Unless noted, calls follow the shape of the dose curve; as a rule, active = well fitted curve in the direction sought with a large enough effect in the repeat runs; inconclusive = weak or mixed curves; inactive = no such curve, though single readings can be large; an effect the other way counts as inactive or inconclusive.
# How the values were obtained:
# [1] = qHTS assay to identify small molecule antagonists of the sonic hedgehog signaling (Shh) pathway (AID 1259369; calls by dose curve; also: nearly all actives have a fitted effect of over 45% in size; also: potency is read from the fitted curve at half-maximal effect)
# Procedure, shortened: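 Antagonist mode: compound added to 3T3 Gli1-Luc cells followed by conditioned-medium stimulation, 24 h at 37 C, 5% CO2. Inhibition taken as loss of Gli1-driven luciferase luminescence.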
# [2] = qHTS assay to identify small molecule agonists of the androgen receptor (AR) signaling pathway in the presence of an antagonist - cell viability counter screen (AID 1259379); also: nearly all actives have a fitted effect of over 25% in size; also: potency is read from the fitted curve at half-maximal effect
# Procedure, shortened: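 Cytotoxicity counter-screen run in the same wells as the nilutamide-challenged (3.0 µM final) AR agonist assay in MDA-kb2 cells. Compounds tested at 15 concentrations for 16 h, 37 °C without CO2; CellTiter-Fluor fluorescence read.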
# [3] = qHTS assay to identify small molecule agonists of the estrogen receptor beta (ER-beta) signaling pathway - cell viability counter screen (AID 1259380); also: nearly all actives have a fitted effect of over 30% in size; also: potency is read from the fitted curve at half-maximal effect
# Procedure, shortened: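 Cell viability counter screen: CellTiter-Glo luminescence (30 min, room temperature) measured in the same wells as the beta-lactamase readout, after 16 hr compound exposure at 37C of ER-beta-bla HEK293T cells in 2% charcoal-stripped FBS medium.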
# [4] = qHTS assay to identify small molecule antagonists of the estrogen receptor beta (ER-beta) signaling pathway - cell viability counter screen (AID 1259382); also: nearly all actives have a fitted effect of over 55% in size; also: potency is read from the fitted curve at half-maximal effect
# Procedure, shortened: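 Cytotoxicity was measured in the same wells by CellTiter-Glo luminescence after 30 min at room temperature. Cells were ER-beta-bla HEK293T in charcoal-stripped serum, given compound together with 1 nM E2 and incubated 16 h at 37C.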
# [5] = target: Estrogen receptor (Homo sapiens) (UniProt P03372); test: qHTS assay to identify small molecule agonists of the estrogen receptor alpha (ER-alpha) signaling pathway in the presence of an antagonist (AID 1259383; calls by dose curve; also: top concentration of the series differs between compounds; nearly all actives have a fitted effect of over 15% in size)
# Estrogen receptor (Homo sapiens), sequence (P03372 whole entry, looked up): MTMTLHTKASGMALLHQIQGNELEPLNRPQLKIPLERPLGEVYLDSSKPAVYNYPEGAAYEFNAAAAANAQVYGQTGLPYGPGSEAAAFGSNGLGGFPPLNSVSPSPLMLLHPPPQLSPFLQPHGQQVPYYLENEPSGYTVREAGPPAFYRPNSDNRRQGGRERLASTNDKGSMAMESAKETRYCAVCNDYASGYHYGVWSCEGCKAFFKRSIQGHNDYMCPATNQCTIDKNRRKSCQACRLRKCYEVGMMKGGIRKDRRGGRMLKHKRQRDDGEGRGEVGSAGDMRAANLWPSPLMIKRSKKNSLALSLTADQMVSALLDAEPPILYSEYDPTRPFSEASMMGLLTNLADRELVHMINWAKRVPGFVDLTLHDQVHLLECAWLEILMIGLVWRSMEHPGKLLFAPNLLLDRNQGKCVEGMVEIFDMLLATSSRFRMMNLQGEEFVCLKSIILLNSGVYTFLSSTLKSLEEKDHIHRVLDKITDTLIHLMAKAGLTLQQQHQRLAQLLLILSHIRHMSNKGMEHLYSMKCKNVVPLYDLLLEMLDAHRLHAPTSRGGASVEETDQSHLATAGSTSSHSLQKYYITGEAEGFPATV
# Procedure, shortened: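 Agonist-mode confirmation run in the presence of 10.0nM (final) ICI-182,780 antagonist. The reporter was ERE-driven luciferase in VM7Luc4E2 cells, grown in charcoal-stripped serum. Cells were exposed to 15-concentration compound series for 22hr, then ONE-Glo luminescence was read.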
# [6] = qHTS assay to identify small molecule agonists or antagonists of the thyroid stimulating hormone receptor (TSHR) signaling pathway - wild type cell line counter screen (AID 1259384; calls by dose curve)
# Procedure, shortened: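 Wild-type HEK293 cells were plated 18 h at 37 C/5% CO2, pin-dosed with compound plus Ro20-1724 medium, held 30 min at room temperature, then given cAMP-d2 and anti-cAMP-cryptate; fluorescence was read after 1 h. Fifteen concentrations, triplicate.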
# [7] = target: Thyrotropin receptor (Homo sapiens) (UniProt P16473); test: qHTS assay to identify small molecule antagonists of the thyroid stimulating hormone receptor (TSHR) signaling pathway (AID 1259385; calls by dose curve; also: nearly all actives have a fitted effect of over 20% in size)
# Thyrotropin receptor (Homo sapiens), sequence (P16473 whole entry, looked up): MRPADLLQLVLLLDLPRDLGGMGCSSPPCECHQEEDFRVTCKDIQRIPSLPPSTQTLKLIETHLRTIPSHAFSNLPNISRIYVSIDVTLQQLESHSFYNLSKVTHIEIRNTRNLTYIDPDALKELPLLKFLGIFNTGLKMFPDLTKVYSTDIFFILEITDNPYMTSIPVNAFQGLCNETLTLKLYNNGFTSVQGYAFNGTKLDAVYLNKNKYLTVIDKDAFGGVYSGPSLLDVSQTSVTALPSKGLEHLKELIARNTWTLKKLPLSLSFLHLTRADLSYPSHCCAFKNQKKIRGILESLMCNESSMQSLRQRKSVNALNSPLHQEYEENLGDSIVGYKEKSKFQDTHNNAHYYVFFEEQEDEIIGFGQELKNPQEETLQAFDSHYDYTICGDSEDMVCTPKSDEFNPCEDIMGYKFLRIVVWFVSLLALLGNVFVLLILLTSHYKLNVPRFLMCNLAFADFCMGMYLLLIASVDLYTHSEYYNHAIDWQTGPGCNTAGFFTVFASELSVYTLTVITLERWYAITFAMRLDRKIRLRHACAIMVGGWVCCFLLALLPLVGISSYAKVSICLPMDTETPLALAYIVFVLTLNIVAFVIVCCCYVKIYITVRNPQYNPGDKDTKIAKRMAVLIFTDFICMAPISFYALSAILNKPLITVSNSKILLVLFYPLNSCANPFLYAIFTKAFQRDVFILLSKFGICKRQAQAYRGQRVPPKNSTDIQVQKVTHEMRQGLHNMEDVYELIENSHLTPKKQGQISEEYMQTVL
# Procedure, shortened: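 TSHR-HEK293 cells were plated and held 18 h at 37C/5% CO2, then given compound plus Ro20-1724 and stimulated with TSH at 1.5 ng/mL final. After 30 min at room temperature, cAMP was detected with cAMP-d2/anti-cAMP-cryptate (1 h) by fluorescence.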
# [8] = qHTS assay to identify small molecule agonists of the estrogen receptor alpha (ER-alpha) signaling pathway in the presence of an antagonist - cell viability counter screen (AID 1259386); also: nearly all actives have a fitted effect of over 30% in size; also: potency is read from the fitted curve at half-maximal effect
# Procedure, shortened: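 Compounds tested at 15 concentrations for 22 h at 37C alongside 10.0nM (final) ICI-182,780 antagonist, in VM7Luc4E2 cells grown in phenol red-free, charcoal-stripped medium. Viability read by CellTiter-Fluor fluorescence after 1 h reagent incubation.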
# [9] = target: Progesterone receptor (Homo sapiens) (UniProt P06401); test: qHTS assay to identify small molecule agonists of the progesterone receptor (PR) signaling pathway (AID 1346784; calls by dose curve; also: nearly all actives have a fitted effect of over 30% in size)
# Progesterone receptor (Homo sapiens), sequence (P06401 whole entry, looked up): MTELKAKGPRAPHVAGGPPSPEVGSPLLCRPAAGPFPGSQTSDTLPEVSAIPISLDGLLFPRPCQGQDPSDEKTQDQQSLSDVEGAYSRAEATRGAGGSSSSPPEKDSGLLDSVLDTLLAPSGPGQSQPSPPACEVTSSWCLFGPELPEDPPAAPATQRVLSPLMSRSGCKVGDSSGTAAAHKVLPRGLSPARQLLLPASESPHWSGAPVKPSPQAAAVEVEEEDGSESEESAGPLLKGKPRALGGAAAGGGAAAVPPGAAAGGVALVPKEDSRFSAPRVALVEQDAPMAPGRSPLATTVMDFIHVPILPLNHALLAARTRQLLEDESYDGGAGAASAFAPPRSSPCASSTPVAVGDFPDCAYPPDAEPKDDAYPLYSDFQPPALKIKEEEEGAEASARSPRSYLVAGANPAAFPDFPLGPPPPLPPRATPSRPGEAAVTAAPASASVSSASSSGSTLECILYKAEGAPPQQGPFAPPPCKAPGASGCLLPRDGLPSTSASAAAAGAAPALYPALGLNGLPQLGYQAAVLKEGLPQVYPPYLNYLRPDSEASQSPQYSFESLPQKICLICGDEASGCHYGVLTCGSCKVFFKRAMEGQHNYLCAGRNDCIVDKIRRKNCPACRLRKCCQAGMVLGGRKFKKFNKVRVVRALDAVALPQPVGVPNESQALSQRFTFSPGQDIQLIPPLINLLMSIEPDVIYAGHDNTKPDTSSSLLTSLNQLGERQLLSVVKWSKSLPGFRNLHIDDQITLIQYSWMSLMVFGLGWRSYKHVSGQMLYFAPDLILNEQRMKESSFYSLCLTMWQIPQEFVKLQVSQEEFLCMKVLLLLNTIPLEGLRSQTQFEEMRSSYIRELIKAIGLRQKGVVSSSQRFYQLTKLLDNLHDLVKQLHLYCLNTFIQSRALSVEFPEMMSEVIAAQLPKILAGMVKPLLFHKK
# Procedure, shortened: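 PR-UAS-bla HEK 293T cells (beta-lactamase reporter under UAS) in 2% charcoal-stripped FBS, dosed with 23 nL compound after 6 hr, incubated 16hr at 37C. LiveBLAzer B/G FRET substrate added, fluorescence read after 2 hours.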
# [10] = qHTS assay to identify small molecule antagonists of the progesterone receptor (PR) signaling pathway - cell viability counter screen (AID 1346798); also: nearly all actives have a fitted effect of over 50% in size; also: potency is read from the fitted curve at half-maximal effect
# Procedure, shortened: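 PR-UAS-bla HEK293T cells, 3,000/well in 2% charcoal-stripped FBS medium, dosed with compounds plus R5020 agonist and incubated 16 h at 37C. Viability then measured in the same wells by CellTiter-Glo luminescence after 30 min at RT.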
# [11] = qHTS assay to identify small molecule agonists of the progesterone receptor (PR) signaling pathway - cell viability counter screen (AID 1346799; calls by dose curve; also: nearly all actives have a fitted effect of over 45% in size; also: potency is read from the fitted curve at half-maximal effect)
# Procedure, shortened: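 Counter screen in the PR-UAS-bla HEK293T wells (2% charcoal-stripped FBS, 16 h compound exposure at 37 C) after the bla read. CellTiter-Glo added, 30 min at room temperature, luminescence read as cell viability.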
# [12] = qHTS assay to identify small molecule antagonists of the TGF-beta/Smad signaling pathway - cell viability counter screen (AID 1346824); also: nearly all actives have a fitted effect of over 50% in size; also: potency is read from the fitted curve at half-maximal effect
# Procedure, shortened: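 SBE-bla HEK 293T cells were plated overnight at 37 C, then given compounds in DMSO plus TGF-beta1 (added as 0.25 ng/mL solution) for 5 hr. After the bla read, CellTiter-Glo was added to the same wells and luminescence read after 30 min at room temperature.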
# [13] = qHTS assay to identify small molecule agonists of the TGF-beta/Smad signaling pathway - cell viability counter screen (AID 1346829); also: nearly all actives have a fitted effect of over 45% in size; also: potency is read from the fitted curve at half-maximal effect
# Procedure, shortened: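 Same-well cytotoxicity: CellTiter-Glo added after the 2 hr room-temperature beta-lactamase substrate step, luminescence measured 30 min later; cells had 5 hr of compound at 37 C.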
# [14] = qHTS assay to identify small molecule agonists of the TGF-beta/Smad signaling pathway (AID 1346859; active = well fitted activation curve with a large enough effect in the signal ratio in the repeat runs, not every such curve was filed as active; the % refers to the signal ratio; also: series mostly up to about 77 µM)
# Procedure, shortened: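 SBE-bla HEK293T cells plated overnight, then compound exposure for 5 h at 37 C. Beta-lactamase reporter read with LiveBLAzer B/G FRET substrate after 2 h at room temperature, fluorescence at 405 nm excitation, 460/530 nm emission.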
# [15] = target: Thyrotropin-releasing hormone receptor (Homo sapiens) (UniProt P34981); test: qHTS assay to identify small molecule antagonists of the thyrotropin-releasing hormone receptor (TRHR) signaling pathway (AID 1346877; active = well fitted inhibition curve with a large enough effect in the repeat runs, not every such curve was filed as active; also: series mostly up to about 51 µM)
# Thyrotropin-releasing hormone receptor (Homo sapiens), sequence (P34981 whole entry, looked up): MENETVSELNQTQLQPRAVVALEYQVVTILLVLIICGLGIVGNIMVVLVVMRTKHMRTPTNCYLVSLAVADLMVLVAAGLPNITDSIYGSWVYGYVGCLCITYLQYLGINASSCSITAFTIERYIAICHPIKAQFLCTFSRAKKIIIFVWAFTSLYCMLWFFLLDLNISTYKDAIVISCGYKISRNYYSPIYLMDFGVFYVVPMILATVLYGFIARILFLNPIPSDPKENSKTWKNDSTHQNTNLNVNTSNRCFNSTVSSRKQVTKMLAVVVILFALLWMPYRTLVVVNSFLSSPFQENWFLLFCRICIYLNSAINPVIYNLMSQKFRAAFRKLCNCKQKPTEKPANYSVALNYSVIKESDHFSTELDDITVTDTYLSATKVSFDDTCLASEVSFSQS
# Procedure, shortened: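 Antagonist mode: after a 5 min room-temperature compound exposure, cells were stimulated with 1 nM (final) TRH. Dye-loaded TRHR-HEK293 cells were used, and calcium-dependent fluorescence was followed for 3 min, with 15-point titrations run in triplicate.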
# [16] = target: Androgen receptor (Homo sapiens) (UniProt P10275); test: qHTS assay to identify small molecule agonists of the androgen receptor (AR) signaling pathway in the presence of an antagonist (AID 1259381; calls by dose curve; also: nearly all actives have a fitted effect of over 15% in size)
# Androgen receptor (Homo sapiens), sequence (P10275 whole entry, looked up): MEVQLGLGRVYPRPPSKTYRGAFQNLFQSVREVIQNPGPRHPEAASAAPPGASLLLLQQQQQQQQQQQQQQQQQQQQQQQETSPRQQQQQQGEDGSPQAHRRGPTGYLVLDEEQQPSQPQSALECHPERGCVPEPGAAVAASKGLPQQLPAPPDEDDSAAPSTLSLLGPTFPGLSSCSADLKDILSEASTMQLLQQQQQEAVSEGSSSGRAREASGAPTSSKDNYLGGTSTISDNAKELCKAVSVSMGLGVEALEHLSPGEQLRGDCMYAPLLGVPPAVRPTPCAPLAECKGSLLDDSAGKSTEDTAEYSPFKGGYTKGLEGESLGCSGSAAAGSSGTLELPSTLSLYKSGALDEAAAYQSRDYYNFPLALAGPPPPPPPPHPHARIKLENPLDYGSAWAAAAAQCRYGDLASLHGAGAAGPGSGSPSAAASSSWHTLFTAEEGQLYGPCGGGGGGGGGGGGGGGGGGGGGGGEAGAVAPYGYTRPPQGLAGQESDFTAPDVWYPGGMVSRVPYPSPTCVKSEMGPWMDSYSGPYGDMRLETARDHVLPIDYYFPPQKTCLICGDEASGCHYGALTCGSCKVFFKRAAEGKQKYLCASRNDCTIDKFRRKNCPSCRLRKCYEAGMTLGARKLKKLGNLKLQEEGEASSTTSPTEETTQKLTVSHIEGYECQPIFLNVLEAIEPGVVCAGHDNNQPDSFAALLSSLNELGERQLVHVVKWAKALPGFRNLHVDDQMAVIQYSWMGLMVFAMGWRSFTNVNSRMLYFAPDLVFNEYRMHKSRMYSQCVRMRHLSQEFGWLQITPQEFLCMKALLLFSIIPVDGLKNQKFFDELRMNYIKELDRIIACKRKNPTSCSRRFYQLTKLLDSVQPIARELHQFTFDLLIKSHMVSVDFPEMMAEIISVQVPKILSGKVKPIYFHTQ
# Procedure, shortened: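 Agonist-mode confirmation run against 3.0 uM final nilutamide: compounds titrated at 15 concentrations onto MDA-kb2 MMTV-luciferase reporter cells. Luminescence measured with ONE-Glo following 16 hr incubation, 37C, 0% CO2.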
# [17] = target: Progesterone receptor (Homo sapiens) (UniProt P06401); test: qHTS assay to identify small molecule antagonists of the progesterone receptor (PR) signaling pathway (AID 1346795; active = well fitted inhibition curve with a large enough effect in the signal ratio in the repeat runs, not every such curve was filed as active; the % refers to the signal ratio; also: potency is read from the fitted curve at half-maximal effect)
# Procedure, shortened: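 PR-UAS-bla HEK293T cells with beta-lactamase reporter under UAS control, in 2% charcoal-stripped FBS, treated with compounds plus 1 nM promegestone (R5020, final) for 16 hr at 37C. Read-out: FRET beta-lactamase substrate fluorescence after 2 hr at room temperature.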
# [18] = target: Thyrotropin-releasing hormone receptor (Homo sapiens) (UniProt P34981); test: qHTS assay to identify small molecule agonists of the thyrotropin-releasing hormone receptor (TRHR) signaling pathway (AID 1346891; calls by dose curve; also: series mostly up to about 58 µM)
# Procedure, shortened: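 HEK293 cells expressing TRHR plated 18 h at 37 C/5% CO2, calcium dye-loaded 2 h at 37 C, then compound added (agonist mode); kinetic calcium fluorescence read 3 min at 1 s intervals; 15 concentrations in triplicate.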
# [19] = target: Estrogen receptor beta (Homo sapiens) (UniProt Q92731); test: qHTS assay to identify small molecule antagonists of the estrogen receptor beta (ER-beta) signaling pathway (AID 1259378; active = well fitted inhibition curve with a large enough effect in the signal ratio in the repeat runs, not every such curve was filed as active; the % refers to the signal ratio; also: potency is read from the fitted curve at half-maximal effect)
# Estrogen receptor beta (Homo sapiens), sequence (Q92731 whole entry, looked up): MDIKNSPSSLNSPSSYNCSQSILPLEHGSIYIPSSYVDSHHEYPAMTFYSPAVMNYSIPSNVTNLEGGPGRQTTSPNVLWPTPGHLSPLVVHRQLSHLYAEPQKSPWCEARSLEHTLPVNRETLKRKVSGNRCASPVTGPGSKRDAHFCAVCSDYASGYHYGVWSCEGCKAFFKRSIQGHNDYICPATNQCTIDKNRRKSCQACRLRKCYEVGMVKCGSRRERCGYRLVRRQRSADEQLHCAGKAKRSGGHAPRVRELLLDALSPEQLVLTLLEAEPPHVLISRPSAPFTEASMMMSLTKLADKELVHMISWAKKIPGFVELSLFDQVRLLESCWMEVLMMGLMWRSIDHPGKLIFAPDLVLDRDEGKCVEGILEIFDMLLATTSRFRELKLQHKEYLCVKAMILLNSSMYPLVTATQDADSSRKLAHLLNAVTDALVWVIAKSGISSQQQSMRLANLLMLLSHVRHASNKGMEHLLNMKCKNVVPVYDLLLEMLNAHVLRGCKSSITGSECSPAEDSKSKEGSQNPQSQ
# Procedure, shortened: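 ER-beta-UAS-bla HEK293T (GripTite) cells in 2% charcoal-stripped FBS medium were preincubated 6 hr at 37C, dosed with compound, then stimulated with 1 nM E2 (final) for 16 hr; beta-lactamase reporter read by B/G FRET fluorescence after 2 hr substrate loading.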
Compound,Potency [1],Potency [2],Potency [3],Potency [4],Potency [5],outcome [6],Potency [7],Potency [8],Potency [9],Potency [10],Potency [11],Potency [12],Potency [13],outcome [14],Potency [15],Potency [16],Potency [17],Potency [18],Potency [19]
C=CC(C)=O,inactive,inactive,inactive,inactive,inactive,inactive,inactive,inactive,inactive,inactive,inactive,inactive,inactive,inactive,inactive,–,–,–,–
Sc1ccccc1Cl,inactive,inactive,inactive,inactive,inactive,inactive,inactive,inactive,inactive,inactive,inactive,inactive,inactive,inactive,inactive,inactive,inactive,–,–
O=S1(=O)OC(c2cc(Br)c(O)c(Br)c2)(c2cc(Br)c(O)c(Br)c2)c2ccccc21,7.05 µM (active),25 µM (active),31.5 µM (active),–,inactive,–,–,22.3 µM (active),inactive,–,–,inactive,inactive,inactive,inactive,inactive,inactive,inactive,–
CCOc1nc(F)cc2nc(S(=O)(=O)Nc3c(Cl)cccc3Cl)nn12,inactive,inactive,inactive,inactive,inactive,inactive,inactive,inactive,inactive,inactive,inactive,inactive,inactive,inactive,inactive,–,inactive,–,inactive
N#CCC#N,inactive,inactive,–,inactive,inactive,–,inactive,inactive,inactive,–,inactive,inactive,inactive,inactive,–,inactive,inactive,inactive,inactive
CCCC(=O)Cl,inactive,inactive,inactive,inactive,inactive,inactive,inactive,inactive,inactive,–,inactive,inactive,inactive,inactive,inactive,–,–,inactive,–
Cn1cc[n+](C)c1 (tested in a mixture with another compound),inactive,inactive,inactive,inactive,inactive,inactive,inactive,inactive,inactive,inactive,inactive,inactive,inactive,inactive,–,–,inactive,inactive,–
IC(I)=C(I)I,2.73 µM (active),27.3 µM (active),21.7 µM (active),21.7 µM (active),inactive,inactive,inactive,–,–,27.3 µM (active),27.3 µM (active),43.6 µM (active),43.6 µM (active),inactive,–,inactive,17.2 µM (active),inactive,–
O=NN1CCCCCC1,inactive,inactive,inactive,inactive,inactive,–,inactive,inactive,inactive,inactive,inactive,inactive,inactive,inactive,inactive,inactive,inactive,–,–
CCOC(=O)COc1cc(-c2nn(C)c(OC(F)F)c2Cl)c(F)cc1Cl,inactive,inactive,inactive,inactive,–,–,–,inactive,inactive,–,inactive,inactive,inactive,–,inactive,inactive,inactive,inactive,–
CNC(C)Cc1ccccc1OC (stereo not given),inactive,inactive,inactive,inactive,inactive,inactive,inactive,inactive,inactive,inactive,inactive,inactive,inactive,inactive,inactive,–,inactive,inactive,–
Cl/C=C\Cl,inactive,inactive,inactive,inactive,inactive,inactive,inactive,inactive,inactive,inactive,inactive,inactive,inactive,inactive,–,–,inactive,–,–
ClC=C(Cl)Cl,inactive,inactive,inactive,inactive,inactive,inactive,inactive,inactive,inactive,inactive,inactive,inactive,inactive,inactive,–,–,inactive,inactive,–
CCC(C)(NC(=O)c1cc(Cl)c(C)c(Cl)c1)C(=O)CCl (stereo not given),inactive,61.5 µM (active),61.5 µM (active),–,inactive,inactive,–,inactive,inactive,inactive,inactive,inactive,inactive,–,inactive,–,–,inactive,19.4 µM (active)
O=C(NC(=O)c1c(F)cccc1F)Nc1ccc(OC(F)(F)C(F)OC(F)(F)F)c(Cl)c1 (stereo not given),inactive,inactive,inactive,inactive,inactive,inactive,inactive,inactive,inactive,inactive,inactive,inactive,inactive,inactive,inactive,–,inactive,–,inactive
CCCCNP(N)(N)=S,inactive,inactive,inactive,inactive,inactive,inactive,inactive,inactive,inactive,inactive,inactive,inactive,inactive,inactive,inactive,–,inactive,inactive,inactive
CCCCCCCCCCOC(=O)c1ccccc1C(=O)OCCCCCCCCCC,inactive,inactive,inactive,inactive,inactive,inactive,inactive,inactive,inactive,inactive,inactive,inactive,inactive,inactive,–,inactive,inactive,–,–
